Screens as filed in PubChem BioAssay.
This is a sample that favours compounds with a hit; in the whole collection about 7.5% have one here.
ELG1 genotox: genotoxicity induction in ELG1-luciferase HEK293T cells; HEK293T ELG1-luciferase reporter, luminescence, 16 h; Potency, µM (top dose mostly 46 µM), inactives show at the top dose activity change, positive = activation, most hits filed as activators; hit rate 1.3% among 330,000; also: % of control where 0% means no effect; nearly all actives have a fitted effect of over 60% in size
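16 hr compound incubation (37 °C, 5% CO2) of HEK293T cells carrying luciferase-tagged ELG1; luciferase then measured by ONE-Glo luminescence after 30 min at RT.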
Rab9 prom act: activators of Rab9 promoter. Huh7 Rab9 promoter-luciferase reporter, luminescence, 24 h. hit rate 2.8% among 320,000. Potency, µM (highest dose often 9.22 µM), for inactives: top-dose activation, negative = inhibition, usual class: activators; also: % of control where 0% means no effect; nearly all actives have a fitted effect of over 60% in size
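Cell-based reporter: Huh7 stable for Rab9 promoter-driven luciferase, plated in reduced-serum medium with 10% FBS at 1500 cells/well, compound-treated 24 h at 37 °C, luminescence read after 10 min reagent.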
Luc counter: Kinase-Glo luciferase inhibition (counter-screen) | Q27757 | hit rate 0.28% among 200,000 | Potency, µM (series often up to 38.3 µM), for inactives: at the highest dose activity change, negative = inhibition, hits mostly inhibitors | Kinase-Glo luciferase, ATP luminescence, 8 min; also: % is scaled to controls: 0 for no effect and ±100 for the full control effect; nearly all actives have a fitted effect of over 60% in size
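Substrate mix (final 50 mM imidazole pH 7.2, 50 mM KCl, 7 mM MgCl2, 10 uM ATP, 0.01% Tween 20, 0.05% BSA) plus pin-tool compound, then Kinase-Glo detection mix; 8 min ambient, luminescence read.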
NPC1 prom act: activators of NPC1 promoter; Huh7 NPC1 promoter luciferase reporter, 24 h; Potency, µM (series often up to 9.22 µM), inactives show at the highest dose activation, most hits filed as activators; hit rate 2.4% among 320,000; also: % of control where 0% means no effect; nearly all actives have a fitted effect of over 60% in size
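NPC1 promoter–luciferase Huh7 cells; 24 h compound; luminescence.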
FLuc modulator: firefly luciferase modulation, counter-screen for miR-21 project; purified FLuc, Km substrates, luminescence inhibition; Potency, µM (doses to about 57.5 µM), for inactives: top-dose activity change, negative = inhibition, most hits filed as inhibitors; hit rate 6.9% among 360,000;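 also: plate controls were vehicle for no effect and reference inhibitor for full effect; nearly all actives have a fitted effect of over 55% in size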
Target sequence (P08659 whole entry, looked up): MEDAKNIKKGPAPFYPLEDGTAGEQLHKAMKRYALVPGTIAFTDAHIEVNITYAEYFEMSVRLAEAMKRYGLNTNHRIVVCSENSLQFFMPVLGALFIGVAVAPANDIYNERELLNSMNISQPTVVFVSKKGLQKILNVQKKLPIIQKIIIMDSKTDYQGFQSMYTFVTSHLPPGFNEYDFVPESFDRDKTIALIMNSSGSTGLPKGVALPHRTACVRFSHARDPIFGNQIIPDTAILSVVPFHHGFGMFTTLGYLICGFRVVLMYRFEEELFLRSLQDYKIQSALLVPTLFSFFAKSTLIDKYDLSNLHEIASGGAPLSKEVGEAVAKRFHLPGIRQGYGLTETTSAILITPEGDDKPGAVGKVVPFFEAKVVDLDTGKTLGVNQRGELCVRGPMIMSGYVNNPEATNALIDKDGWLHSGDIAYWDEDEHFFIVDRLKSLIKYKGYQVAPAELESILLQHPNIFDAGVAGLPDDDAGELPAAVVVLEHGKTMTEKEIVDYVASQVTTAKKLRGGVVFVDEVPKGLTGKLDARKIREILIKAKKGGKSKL
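Purified P. pyralis luciferase, 10 nM final, with Km-level 10 uM D-luciferin and 10 uM ATP in 50 mM Tris acetate pH 7.5, 10 mM Mg acetate, 0.01% Tween-20, 0.05% BSA; 6-point qHTS titration about 60 µM downward; luminescence read.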
SMN2 splice up: SMN2 splice variant enhancement; Potency, µM (doses to about 46.1 µM), inactives show at the top dose activity change, positive = activation, most hits filed as activators; hit rate 2.8% among 210,000; HEK293 SMN2-luciferase splicing reporter, luminescence, 30-36 h; AID 1458; also: % of control where 0% means no effect; nearly all actives have a fitted effect of over 55% in size
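HEK293 cells carry an SMN2 minigene-luciferase reporter in which exon 7 inclusion puts luciferase in frame. Cells were seeded at 2000 cells/well, attached for 10-12 hours, then exposed to compounds for 30-36 hours at 37C before ONE-Glo luminescence.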
The depositor's hits bear a star; ? = inconclusive; / = not tested or not shown; ! = not confirmed by another sample; [ ] = another dose, or the depositor's remark. Calls follow the shape of the dose curve; as a rule, active = well fitted curve in the direction sought with a large enough effect; inconclusive = small, poorly fitted or top-dose-only effect, or another doubt; inactive = no such curve, though single readings can be large; an effect the other way counts as inactive or inconclusive. Potency is read from the fitted curve at half-maximal effect.

SMILES	ELG1 genotox	Rab9 prom act	Luc counter	NPC1 prom act	FLuc modulator	SMN2 splice up
CCC1Oc2ccccc2N(CC(=O)NCCN2C(C)CCCC2C)C1=O (stereo not given)	-0.6%	-1.5%	1.0%	-0.9%	0.3%	10µM*
c1ccc(-c2nnc(-c3ccncc3)o2)cc1	11.5%	3.16µM*	-14.6%	?	?	17.9%
COc1ccccc1C(=O)Nc1ccc2oc(-c3cccc4c(Br)cccc34)nc2c1	/	/	/	/	?	1.2%
O=C(NC1CC1)c1cccc(Nc2ccc(-c3ccc4c(c3)OCCO4)nn2)c1	?	2µM*	-16.5%	?	0.601µM*	?
CCn1ncc(Br)c1C(=O)Nc1sc2c(c1C(N)=O)CCC2	0.9%	10.2%	0.0%	-0.1%	-4.2%	-8.9%
CC1CCCC(C)N1C(=O)COC(=O)CNC(=O)c1ccccc1 (stereo not given)	3.4%	-0.2%	/	-2.0%	2.8%	/
O=C1CC2C(CC(OC(=O)c3ccc(-c4ccccc4)cc3)C2CO)O1 (stereo not given)	?	?	-4.8%	16.4%	12µM*	?
Clc1ccc(Oc2nc(N3CCOCC3)nc(N3CCOCC3)n2)cc1	/	/	1.6%	/	1.8%	-9.0%
CCN(Cc1ccccc1)C(=O)c1cc2ccc3cccnc3c2[nH]1	/	/	/	/	9.53µM*	/
O=C(Cc1ccc([N+](=O)[O-])cc1)N1N=C(c2ccncc2)CC1(O)C(F)(F)F (stereo not given)	0.1%	0.5%	1.3%	-3.0%	-2.1%	-3.5%
CN(C)CCN=Cc1c(O)n(-c2ccc(S(=O)(=O)N3CCOCC3)cc2)c(=O)c2ccccc12	-1.0%	-3.2%	/	-0.1%	1.0%	/
O=C(NCc1cccs1)C(=O)NCC1OCCCN1S(=O)(=O)c1ccccc1 (stereo not given)	-0.5%	0.2%	-5.6%	-6.8%	5.2%	5.62µM*
CCC1C(=O)Nc2nc(-c3ccccc3)c(-c3ccccc3)n2N=C1C (stereo not given)	-4.8%	-3.1%	-2.6%	-0.4%	-0.3%	0.4%
CCOC(=O)c1c(C)[nH]c(C(=O)COC(=O)CSC)c1C	2.6%	-6.4%	1.2%	-2.6%	10.7µM*	7.9%
Cc1nonc1CN(C)C(=O)c1cc(COc2ccc(F)cc2Cl)on1	9.2%	19.1%	/	27.5%	?	/
O=C1COc2ccc(C(=O)COC(=O)c3ccc(Cl)cc3[N+](=O)[O-])cc2N1	/	-8.1%	/	0.5%	-0.5%	/
CN(C(=O)CSc1nnc(-c2ccco2)n1C)C1CCCCC1	1.8%	0.6%	/	-6.3%	9.3%	/
COc1ccc(C(=O)Nc2cc(C)c(O)c(-c3nc4ccccc4s3)c2)cc1OC	/	/	/	/	0.675µM*	5.3%
Nc1ccc2oc(-c3ccccn3)nc2c1	?	?	?	?	19µM*	2.82µM*
Cn1nccc1C(=O)Nc1sc2c(c1C#N)CCCC2	11.3%	5.8%	/	11.8%	?	/
Nc1nc(-c2cc3c(cc2Cl)OCCO3)cs1	7.5%	8.5%	/	1.9%	?	/
Cc1nc(SCC(=O)c2ccc(Cl)s2)c2oc3ccccc3c2n1	-0.4%	?	4.3%	?	9.53µM*	12.3%
Nc1nn(-c2ccccc2)nc1C(=O)OCc1ccccc1	?	18.1%	/	12.9%	15.1µM*	29.8%
CCOC(=O)c1nn(-c2ccc3c(c2)CCN3C(C)=O)cc1O	1.64µM*	2.24µM*	-11.5%	1.58µM*	3.79µM*	10µM*
Cn1cnc2c(NC3CCCC3)ncnc21	/	/	-4.7%	/	/	18.9%
SMILES	ELG1 genotox	Rab9 prom act	Luc counter	NPC1 prom act	FLuc modulator	SMN2 splice up
O=C(/C=C/c1ccccc1)Nc1ccc(Cl)cn1	?	?	1.4%	?	2.69µM*	12.6µM*
O=C(/C=C/c1c(F)cccc1Cl)Nc1ccncc1	15.7%	?	-0.4%	29.2%	7.57µM*	-22.6%
Cc1ccc(O)c(NC(=O)c2noc3c2CCCCC3)c1	?	?	-16.3%	2.82µM*	4.78µM*	3.98µM*!
CCCCC(=O)NC1CC(=O)N(c2ccc3c(c2)OCCO3)C1 (stereo not given)	/	/	/	/	-5.1%	/
COc1ccccc1C(=O)NNC(=O)c1cccc(F)c1	?	?	?	?	15.1µM*	3.16µM*
CNC[C@H](O)[C@H](O)[C@H](O)[C@H](O)CO	/	/	-0.6%[17.1 µM]	/	/	7.4%[20.6 µM]
CCN1CCN(c2ccc(NC(=O)c3ccc(Br)o3)cc2)CC1	16.4µM*	?	/	?	16.9µM*	/
CCOC(=O)CSc1nc2cc3c(cc2cc1C#N)OCCO3	6.51µM*	?	1.0%	2µM*	?	5.62µM*
CCOC(=O)N1CCN(C(=O)CSCC(=O)Nc2nc(-c3ccc(-c4ccccc4)cc3)cs2)CC1	2.59µM*	?	-3.2%	?	-16.1%	-1.5%
O=C(Nc1ccc(N2CCOCC2)c([N+](=O)[O-])c1)c1ccco1	7.1%	?	-0.3%	26.0%	16.9µM*	12.6µM*
CCOc1ccc(-c2cnc3ccccc3n2)cc1	0.517µM*	4.2%	/	?	0.169µM*	/
COc1cccc(NC(=O)c2oc3ccccc3c2NC(=O)C(C)(C)C)c1	-6.8%	-3.4%	3.1%	0.6%	-0.1%	-15.5%
O=c1[nH]c(/C=C/c2ccc(Cl)cc2Cl)c([N+](=O)[O-])c(=O)[nH]1	2.0%	0.7%	/	0.7%	-4.0%	/
Cc1csc(NC(=O)c2cn3ccccc3n2)n1	0.731µM*	?	10µM*	?	2.13µM*	0.631µM*
CC(C)CNC(=O)c1cc(-c2ccc3c(c2)OCO3)on1	?	0.501µM*	/	0.562µM*	1.9µM*	/
O=C(NCC1COc2ccccc2O1)c1ccco1 (stereo not given)	5.6%	10.1%	-0.5%	2.9%	-2.3%	/
